# High-throughput results (PubChem)
# FAS-TE inh – FAS thioesterase domain inhibitors, primary screen, biochemical, fluorescence intensity, uHTS; Fatty acid synthase (Homo sapiens), P49327; recombinant FAS-TE, OMFH fluorogenic substrate, fluorescence endpoint; inhibition, % at 15 µM; 360,000 tested, 0.67% active; AID 602261, 2012;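 active means compounds whose normalised, plate-corrected inhibition of enzyme fluorescence in the single-dose primary screen is 50% or more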
# NR3A LBD binder – binders of NR3A ligand-binding domain, primary screen, biophysical, differential scanning fluorimetry, uHTS; Tm shift relative to glycine control, % at 25 µM; NR3A LBD differential scanning fluorimetry, Tm shift; 0% = protein alone, 100% = glycine-bound protein; 340,000 tested, 2.5% active; Glutamate receptor ionotropic, NMDA 3A (GRIN3A) ligand-binding domain;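 active means melting temperature shift of at least 10% of the positive control shift, at one fixed dose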
# KLK7 zymogen act – proKLK7 zymogen activators, primary screen, biochemical, fluorescence intensity; purified proKLK7, EDANS-DABCYL substrate fluorescence; 100% is mature enzyme control, 0% vehicle; activation, % at 7 µM; 370,000 tested, 0.9% active; AID 652039, 2013; Kallikrein-7 (Homo sapiens), P49862;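 active means activation above the mean of all tested compounds plus 3 SD, computed per campaign excluding outliers beyond control limits, cut at about 13% in these data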
# Target sequence (P49862 whole entry, looked up): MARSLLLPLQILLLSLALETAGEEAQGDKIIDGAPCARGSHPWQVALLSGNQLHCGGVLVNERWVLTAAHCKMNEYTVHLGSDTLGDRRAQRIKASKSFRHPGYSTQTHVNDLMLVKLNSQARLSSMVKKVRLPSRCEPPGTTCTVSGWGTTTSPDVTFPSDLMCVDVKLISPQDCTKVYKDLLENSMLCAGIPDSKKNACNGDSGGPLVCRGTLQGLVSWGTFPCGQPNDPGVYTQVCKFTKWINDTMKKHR
# ADAM17 inh – ADAM17 inhibitors, primary screen, biochemical, QFRET | 370,000 tested, 0.83% active | AID 720648, 2013 | Disintegrin and metalloproteinase domain-containing protein 17 (Homo sapiens), P78536 | recombinant ADAM17, EDANS/DABCYL FRET peptide cleavage | inhibition, % at 6.95 µM;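 active means inhibition above the mean of compounds lying between control limits plus 3 SD, set per campaign, cut at about 8.5% in these data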
# ADAM10 inh – human ADAM10 inhibitors, primary screen, biochemical, QFRET, HTS. recombinant ADAM10, EDANS/DABCYL FRET peptide cleavage, 3 h. 370,000 tested, 0.62% active. Disintegrin and metalloproteinase domain-containing protein 10 (Homo sapiens), O14672. inhibition, % at 7 µM;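 active means inhibition above a per-campaign cutoff equal to the mean of compounds falling between control-based bounds plus 3 SD, cut at about 20% in these data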
# Hits are given with their value; i = inactive; nt = not tested or not shown. Most compounds without a hit are left out; they make up all but 4.6% or so of the library.
SMILES,FAS-TE inh,NR3A LBD binder,KLK7 zymogen act,ADAM17 inh,ADAM10 inh
Cc1ccc(-n2c(SCC(=O)N/N=C/C=C\c3ccccc3[N+](=O)[O-])nnc2-c2ccccc2)cc1,nt,nt,i,i,i
COc1ccccc1NC(=O)Nc1nc(CC(=O)Nc2cc(F)ccc2F)cs1,i,21,i,i,i
CC(=O)Nc1nc2cc(N)ccc2s1,i,i,i,i,i
C=CCN1[C@H](C)COc2cccc(F)c2S1(=O)=O,nt,nt,i,i,i
O=c1oc2ccccc2cc1-c1csc(NN=C2CCCCC2)n1,i,i,i,i,i
COC(=O)C1=C(C)N(Cc2ccc(C(F)(F)F)cc2)C(=NCC2CC2)NC1c1cccc(Cl)c1 (stereo unspecified),nt,nt,i,i,i
Nc1nc(-c2ccc3c(c2)CCCC3)c(CC(=O)O)s1,i,35,i,i,i
CCOC(=O)c1cn(CC)c2cc(Cl)c([N+](=O)[O-])cc2c1=O,i,12,i,i,i
COc1ccc2cc3cc(C(=O)NCc4ccc5c(c4)OCO5)oc3nc2c1,i,i,i,i,i
NC(=O)C(=O)N/N=C/c1c[nH]c2ccc(Br)cc12,i,i,i,i,i
COc1ccc(C(=O)Nc2ccc(Nc3ccccc3)cc2)cc1[N+](=O)[O-],i,28,i,i,i
CC(C)(C)N(Cc1cn(Cc2ccccc2)nn1)S(=O)(=O)c1ccc(N2CCCC2)cc1Br,nt,nt,i,i,i
COP(=O)(O)C(Cc1ccccc1)NC(=O)OCc1ccccc1 (stereo unspecified),nt,nt,i,i,i
CCCN(CC1CC1)c1nc(C)nc2c1nnn2Cc1ccccc1,nt,nt,i,i,i
Cc1ccc2nc(-c3ccc(NC(=S)NCCC(C)C)cc3)sc2c1,i,23.7,i,i,i
CC(C)(C)c1csc(NC(=O)c2ccccc2O)n1,i,i,i,i,i
CCOC(=O)c1sc(NC(=O)CSc2nccn2C)nc1C,i,13,i,i,i
Cc1ccc(NC(=O)CS(=O)CC(=O)Nc2cnc3ccccc3c2)cc1Cl (stereo unspecified),i,32,i,i,i
CCC[C@H]1[C@@H](O)CC[C@@]23CCCN2C(=O)CCC[C@@H]13,nt,nt,nt,i,i
O=C(Nc1ccc(-c2cn3ccsc3n2)cc1)C1CC1,i,15,i,i,i
Cc1occc1C(=O)N1CCN(c2ccc(Cl)c(Cl)c2)CC1,i,i,i,i,i
CCOC(=O)c1cnc(-c2ccccc2)nc1Oc1cccc(Cl)c1,i,14,i,i,i
CC(=O)Nc1ccc(Nc2nc3ccccc3nc2NS(=O)(=O)c2ccc(Cl)c([N+](=O)[O-])c2)cc1,i,24,i,i,i
Brc1ccc(OCc2ccccc2)c(CNCc2ccncc2)c1,i,11.2,i,i,i
Cc1ccc(NC(=O)Nc2ccnc(-c3cccnc3)n2)cc1,i,34,i,i,i
SMILES,FAS-TE inh,NR3A LBD binder,KLK7 zymogen act,ADAM17 inh,ADAM10 inh
Cc1cc(C(=O)Nc2cccc3ccccc23)c(C)o1,i,i,i,i,i
CCc1c(C)sc(NC(=S)N2CC(C)OC(C)C2)c1C(=O)OC (stereo unspecified),i,13.4,i,i,i
Cc1ccsc1C(=O)Nc1ccc(OCc2ccccc2)cc1,i,18.3,i,i,i
CCNC(=O)N(C(=O)NCC)n1c(C)nnc1C,i,i,15.7,i,i
O=C(/C=C/c1ccc(Cl)cc1)N1CCN(c2ccc([N+](=O)[O-])c(N3CCOCC3)c2)CC1,i,i,i,i,i
COc1ccc(/C=C2\Cc3ccccc3C2=O)cc1OC,i,13,i,i,i
N#Cc1ccccc1NC(=O)c1ccccc1OCC(=O)Nc1ccc2c(c1)oc1ccccc12,i,23,i,i,i
CCCCCCCCCCOC(=O)Cn1c(COc2ccc(Cl)cc2)[n+](C)c2ccccc21,i,21,i,i,i
CC(C)(C)c1ccc(-c2nnc3sc(COc4ccccc4)nn23)cc1,nt,nt,i,i,i
COc1ccc(CN(CC#Cc2ccc(C)cc2)C(N)=NC(=O)CCc2ccccc2)c(OC)c1,nt,nt,i,i,i
O=C(Nc1ccc(Br)cc1)O[C@@H]1CC[C@@]23CCCN2C(=O)CCC[C@H]3C1,nt,nt,nt,i,i
Cc1ccc(N=C2SC(C(=O)Nc3ccc(OC(F)(F)F)cc3)C(N)=C2C(=O)Nc2c(C)cc(C)cc2C)cc1 (stereo unspecified),i,35,i,14,27
COC(=O)/C=C1\SC(=NC(=O)c2cccc([N+](=O)[O-])c2)NC1=O,i,13,i,i,i
CC(C)(C)n1nnnc1CN(Cc1ccco1)Cc1cc2cc3c(cc2[nH]c1=O)OCO3,i,i,28,i,i
CCOc1ccc(OCC)c(NC(=O)c2nnn(CC(=O)Nc3cc(C)cc(C)c3)c2N)c1,i,16,i,i,i
COc1cc2c(cc1NC(=O)c1ccc3c(c1)OCO3)oc1ccccc12,i,26,i,i,i
CCc1ccc2c(c1)C(=O)c1ccccc1C2=O,i,18,i,i,i
COc1ccc(NC(=O)c2cc(-c3ccccc3OC)on2)cc1,i,i,i,i,i
CC(C)C[C@H](NC(C)(C)C(=O)NC1CCCCC1)C(=O)NCCc1c[nH]c2ccccc12,nt,nt,nt,i,i
COCCCNC(=O)C[C@H]1C[C@@]2(C(=O)OC)C(=C[C@H](COCc3ccccc3)O[C@@H]2C)N(Cc2ccccc2)C1=O,nt,nt,i,i,i
CCOc1ccc(/C=C(\C(=O)O)c2ccc(S(=O)(=O)N3CCOCC3)s2)cc1OC,i,12,i,i,i
CC1CN=C(c2cccn2Cc2ccc(F)cc2Cl)O1 (stereo unspecified),i,12,i,i,i
COc1cc2c(cc1OC)CN(C(=O)Cc1ccccc1)CC2,i,i,i,i,i
COC(=O)[C@H](CC1(c2cn(S(=O)(=O)CC[Si](C)(C)C)c3ccccc23)C(=O)Nc2ccccc21)NC(=O)OC(C)(C)C (stereo partly specified),nt,nt,nt,i,i
COc1ccc(CCNC(=O)Cn2nc(-c3ccccc3)ccc2=O)cc1,nt,nt,i,i,i
SMILES,FAS-TE inh,NR3A LBD binder,KLK7 zymogen act,ADAM17 inh,ADAM10 inh
C=C(C)CNC(=S)NNC(=O)CCn1c2cc(Cl)ccc2c2ccc(Cl)cc21,i,16,i,i,i
O=C(Nc1ccccc1N1CCCC1)c1ccc(Cl)cc1Cl,i,i,i,i,i
Cc1ccccc1OC(C)C(=O)NCCC1=CCCCC1 (stereo unspecified),i,i,i,i,i
c1csc(-c2nc3c4ccccc4c4ccccc4c3[nH]2)c1,i,27.8,18.4,i,i
COC(=O)[C@]12C[C@H](CC(=O)NCC3CCCCC3)C(=O)N(Cc3ccco3)C1=C[C@H](COCc1ccccc1)O[C@@H]2C,nt,nt,i,i,i
O=C(Nc1nccs1)C1CCN(S(=O)(=O)c2ccccc2)CC1,i,i,i,i,i
